Our source for the binding signal values is publication PMC12864922, “TDP-43 directly inhibits mRNA accumulation in neurites through modulation of mRNA stability”.

The labels stand for the following.
B1: ENSMUSG00000031028.199|Tub (ssRNA)
RNA: GGGAGUUCUACAGUCCGACGAUCGCUUCGAUAUCCGCAUGCUAACCUGCUAGGGUCUAUUCUGCAUGUCCUUUCUCUUCCCAGUUCCAGAGAUGAAACCCCUCCGAGUUAAUGUAUAAGGUUGGAAACCUUUCAGUAGGGAAUCAGGCAGUUCCCUGUUGAAAGUUGUCUGAGUUUUUGCACACCAUUCUGAUCUGAUGUGGCCUGUGCCUGGCUCCUCUAUGAGGACUUCGAGCUGUGCACAGACCUUAGCAGGACCACUGCACACUUUGUGUCUGUGUGACAGGCAGCCCAAGGGUUCUGGCUCUUGCGGUCGCACUAGUGUGGAAUUCUCGGGUGUCAAGG
B2: ENSMUSG00000090935.60|Synj2bp (ssRNA)
RNA: GGGAGUUCUACAGUCCGACGAUCGCUUCGAUAUCCGCAUGCUAAUUACCUGCACCUGGAUAUGGGACAGUAGGCUUUUACACUGUUCUUGUGAAUAGGUUUGUAAGCUUCAAAGUCUGCUUUACUUUAUCUUCUGUUAUGAUUGCCUUUGUCAGCAUAGGCAGGAGUCCUUUAGGAUUUCUGCCUAUCAGUAAAAGAAGUAUGUAACCCAAGUUCUACCUUCAGUGGAUUAAAGUUUCAUUAAGUGAAAAUGGAAAGAAAGUAGAAUUACUUGGUAAGAGGCCAAAUGAGGAUACAGAGGCUGCUCUUGCGGUCGCACUAGUGUGGAAUUCUCGGGUGUCAAGG
B3: ENSMUSG00000042529.476|Kcnj12 (ssRNA)
RNA: GGGAGUUCUACAGUCCGACGAUCGCUUCGAUAUCCGCAUGCUAAGAUGUAGGCAACAAGACUAGACCACAUUAAAUGCAUUUUGAUCUCUUUGAAUGCUACUGUGUUGAGAUGUGCGUCUCACUGGCCUCUGCCUGCCUCUCCCGCCUGCGGAGCACUUACACUUCCUGGGGCCCCUGCAGCUGGACCAUGUACAGGGCUCCCUGGGGCUUGUCCUCAGGGGCAGAGAAGGACAUGGUGGCAGCAGCACUGAGAACAGGAGCAUGGCCUCUCUCAGACCCCAGGGCAGUCAUUCAGUCUUUUCCUCUUGCGGUCGCACUAGUGUGGAAUUCUCGGGUGUCAAGG
B4: ENSMUSG00000058297.104|Spock2 (ssRNA)
RNA: GGGAGUUCUACAGUCCGACGAUCGCUUCGAUAUCCGCAUGCUAACCACGGUCUUGUGGUGAUGAGGCAGGACCUGUACACACAGCAAGGCUUACUAUCCGUCUCCUGACAUCCGAAGAGCUCGUCGCAGGUGUGUCUAAUGGCCCUUGGGCUGCACGUGGUUAAGCAUAGCUGUCUCUGUGGCCCAACACAAAGAGGUAAACUUACUUAAAACACAGGGGUUUUGUUGCUGUUUGUUUUUUGUUAGUUUGUUUGUUGAUAAUUGGAUUGAGGAGUUAAUCCUCUGUCACAAUGUCAAAAGCAUCUCUUGCGGUCGCACUAGUGUGGAAUUCUCGGGUGUCAAGG
B5: ENSMUSG00000043670.53|Diras1|229:234 (ssRNA)
RNA: GGGAGUUCUACAGUCCGACGAUCGCUUCGAUAUCCGCAUGCUACCUACAGUAAGGUUGGGCUCCAUCCCUGCCUCUUCACACCUCCAUAGCUUCAUCCUUUGCAGACCUCUCCCUCUAUAUCUCUUUGCUCCCCCACCCCCAUUCUAUCUGCACCCCACAACCACACACUGGAGGUUUGAUCCCUGUGGAUCUGAAAACAGGGACCUGGCUAAGGAACUGCUCAUCCCAGUCAGGCCCAGAGAGGUUACCUUGCCUCUCCAUCUCUGUCCCACACACCCCAGCCAUGCCCACUGUCCCUGUCCCUCUUGCGGUCGCACUAGUGUGGAAUUCUCGGGUGUCAAGG
B6: ENSMUSG00000029636.33|Wasf3|33:37;79:83 (ssRNA)
RNA: GGGAGUUCUACAGUCCGACGAUCGCUUCGAUAUCCGCAUGCUAUCCCUGUAGCUUUAGUCCCUUUUGUAUUAACACACACAUUUGCUUCUGCACAUCCUUCUGGAUUUGUUGAGUAUUUACACACAAAUACUUAAGUGCCACAGAACACAGCACACCGUGCUGCACACCAGGAAACUCGCAGUAUUAGUGCAUCACCCUGGAACAGCAUCUUGCUUCCCUCUCAGCCGUGAGAGUCCCCUCUCCUGUCCAUCCUGAUUUGGUGGGCUUGCCACGUAUCUGCGCAGCUGCCCCACGUCAGCUCUCUCUUGCGGUCGCACUAGUGUGGAAUUCUCGGGUGUCAAGG
B7: ENSMUSG00000004113.19|Cacna1b|119:123 (ssRNA)
RNA: GGGAGUUCUACAGUCCGACGAUCGCUUCGAUAUCCGCAUGCUAACCCUUACCUAGGGCAGCGUCUGGACAGUGAGGCCUCCGCCCACACCCUGCCUGAGGAUACACUCACCUUUGAAGAGGCAGUGGCCACCAACUCUGGCCGCUCCUCCAGGACUUCCUAACACACCUCCCUCACUUCCCAAUCCCACCCUCUCCGCCGUGUACCCAAUGGCUAUCACUGCACUUUGGGACUCAGCACUGGCGUCCGGGCGCGGCACAGCUACCACCACCCCGAUCAGGACCACUGGUGCUAGCUGCACCACCUCUUGCGGUCGCACUAGUGUGGAAUUCUCGGGUGUCAAGG
B8: ENSMUSG00000028439.138|Fam219a (ssRNA)
RNA: GGGAGUUCUACAGUCCGACGAUCGCUUCGAUAUCCGCAUGCUAUGUCUCUCUGCCUCAUCCCCACACCGCCCUGCCACCCCCAGUCUUCUGUCUAUUGGUUCCAGGCUGGAAGCAAGAGAUAAGGCUGGCCUCCUGUGCCCCAUUGCCAUUUCACCCUAGCUCAAAGUCCAGGAGCCAGGCUUCCAGAAAGGCUCUUCAAGAGCAAGCUUAAGGAAAUACAGUGAGCCAAGUGGCUGUAUGAUAUGGUAUGGUAUGGUAUGGUAUGGUAUGGUAUGGUAUGCACAUGUGUGUGCAUGUGUGUGCUCUUGCGGUCGCACUAGUGUGGAAUUCUCGGGUGUCAAGG
B9: ENSMUSG00000028439.147|Fam219a (ssRNA)
RNA: GGGAGUUCUACAGUCCGACGAUCGCUUCGAUAUCCGCAUGCUAGGUUCCAGGCUGGAAGCAAGAGAUAAGGCUGGCCUCCUGUGCCCCAUUGCCAUUUCACCCUAGCUCAAAGUCCAGGAGCCAGGCUUCCAGAAAGGCUCUUCAAGAGCAAGCUUAAGGAAAUACAGUGAGCCAAGUGGCUGUAUGAUAUGGUAUGGUAUGGUAUGGUAUGGUAUGGUAUGGUAUGCACAUGUGUGUGCAUGUGUGUGUGCCUGUGUGUGUGCGUGUGCGUGUGUGUAUGUGUGUGCGUGUGUGUGUGUGUGCUCUUGCGGUCGCACUAGUGUGGAAUUCUCGGGUGUCAAGG
B10: ENSMUSG00000028439.140|Fam219a (ssRNA)
RNA: GGGAGUUCUACAGUCCGACGAUCGCUUCGAUAUCCGCAUGCUAUCAUCCCCACACCGCCCUGCCACCCCCAGUCUUCUGUCUAUUGGUUCCAGGCUGGAAGCAAGAGAUAAGGCUGGCCUCCUGUGCCCCAUUGCCAUUUCACCCUAGCUCAAAGUCCAGGAGCCAGGCUUCCAGAAAGGCUCUUCAAGAGCAAGCUUAAGGAAAUACAGUGAGCCAAGUGGCUGUAUGAUAUGGUAUGGUAUGGUAUGGUAUGGUAUGGUAUGGUAUGCACAUGUGUGUGCAUGUGUGUGUGCCUGUGUGUGCUCUUGCGGUCGCACUAGUGUGGAAUUCUCGGGUGUCAAGG
B11: ENSMUSG00000028439.137|Fam219a (ssRNA)
RNA: GGGAGUUCUACAGUCCGACGAUCGCUUCGAUAUCCGCAUGCUAUGCAUCUGUCUCUCUGCCUCAUCCCCACACCGCCCUGCCACCCCCAGUCUUCUGUCUAUUGGUUCCAGGCUGGAAGCAAGAGAUAAGGCUGGCCUCCUGUGCCCCAUUGCCAUUUCACCCUAGCUCAAAGUCCAGGAGCCAGGCUUCCAGAAAGGCUCUUCAAGAGCAAGCUUAAGGAAAUACAGUGAGCCAAGUGGCUGUAUGAUAUGGUAUGGUAUGGUAUGGUAUGGUAUGGUAUGGUAUGCACAUGUGUGUGCAUGCUCUUGCGGUCGCACUAGUGUGGAAUUCUCGGGUGUCAAGG
B12: ENSMUSG00000028439.148|Fam219a (ssRNA)
RNA: GGGAGUUCUACAGUCCGACGAUCGCUUCGAUAUCCGCAUGCUAAGGCUGGAAGCAAGAGAUAAGGCUGGCCUCCUGUGCCCCAUUGCCAUUUCACCCUAGCUCAAAGUCCAGGAGCCAGGCUUCCAGAAAGGCUCUUCAAGAGCAAGCUUAAGGAAAUACAGUGAGCCAAGUGGCUGUAUGAUAUGGUAUGGUAUGGUAUGGUAUGGUAUGGUAUGGUAUGCACAUGUGUGUGCAUGUGUGUGUGCCUGUGUGUGUGCGUGUGCGUGUGUGUAUGUGUGUGCGUGUGUGUGUGUGUGUGUUGUCUCUUGCGGUCGCACUAGUGUGGAAUUCUCGGGUGUCAAGG
B13: ENSMUSG00000028439.141|Fam219a (ssRNA)
RNA: GGGAGUUCUACAGUCCGACGAUCGCUUCGAUAUCCGCAUGCUACCACACCGCCCUGCCACCCCCAGUCUUCUGUCUAUUGGUUCCAGGCUGGAAGCAAGAGAUAAGGCUGGCCUCCUGUGCCCCAUUGCCAUUUCACCCUAGCUCAAAGUCCAGGAGCCAGGCUUCCAGAAAGGCUCUUCAAGAGCAAGCUUAAGGAAAUACAGUGAGCCAAGUGGCUGUAUGAUAUGGUAUGGUAUGGUAUGGUAUGGUAUGGUAUGGUAUGCACAUGUGUGUGCAUGUGUGUGUGCCUGUGUGUGUGCGUGCUCUUGCGGUCGCACUAGUGUGGAAUUCUCGGGUGUCAAGG

Whole data set: some 9,900 sequences, median “r (bound/input frequency ratio)” near 0.7, cut for the highest 2% near 6.5. Shown is part of a subset that was picked to be rich in the highest values.

Sequence of TDP-43 (Q13148 whole entry): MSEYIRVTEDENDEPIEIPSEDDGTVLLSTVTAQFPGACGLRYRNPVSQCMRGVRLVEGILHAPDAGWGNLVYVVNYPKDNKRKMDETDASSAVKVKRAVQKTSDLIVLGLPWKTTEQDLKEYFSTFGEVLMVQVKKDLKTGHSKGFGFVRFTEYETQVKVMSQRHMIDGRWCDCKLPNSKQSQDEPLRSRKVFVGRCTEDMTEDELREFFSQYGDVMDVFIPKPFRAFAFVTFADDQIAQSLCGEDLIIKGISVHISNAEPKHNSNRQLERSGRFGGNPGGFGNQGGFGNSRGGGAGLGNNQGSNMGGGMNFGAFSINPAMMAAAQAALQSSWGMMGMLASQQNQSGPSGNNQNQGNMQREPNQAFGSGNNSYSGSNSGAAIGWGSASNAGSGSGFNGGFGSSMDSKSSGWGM

In the assay the target is TDP-43 (Homo sapiens, UniProt Q13148 1-414). Description: RNA Bind-n-Seq with designed 260-mer pool; 25 mM Tris-HCl, 150 mM KCl, 3 mM MgCl2, BSA (printed 500 mg/mL), 20 units/mL SUPERase IN; pH not stated; 500 nM RNA pool, 1 h, 4 C; TDP-43 5, 50, 500 nM; high values mean tight binding. The conditions noted are these: protein: recombinant; tags: SBP (GST cleaved off with PreScission; pGEX-GST-SBP). An outline of the steps:
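Recombinant SBP-tagged TDP-43 at 5, 50 or 500 nM was captured on streptavidin beads, then incubated 1 h at 4 °C with 500 nM of an in vitro-transcribed 260-nt 3′ UTR oligo pool in 25 mM Tris-HCl, 150 mM KCl, 3 mM MgCl2, BSA and SUPERase IN. Bound RNA was washed, eluted with biotin, reverse transcribed, PCR-amplified and sequenced. Binding is R, each oligo's mapped-read-normalized abundance in the bound sample divided by its abundance in input. Duplicates used two independent protein batches.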
Consider B1, for which the binding signal is 1.55 R (bound/input frequency ratio). For the molecule B2, the binding signal was 0.778 R (bound/input frequency ratio). B3: the binding signal is 0.564 R (bound/input frequency ratio). In the case of B4, the binding signal was 0.391 R (bound/input frequency ratio).

Take B5: the binding signal is 2.98 R (bound/input frequency ratio).

Turning to B6, the binding signal is 0.758 R (bound/input frequency ratio). For B7 the value was 1.6 R (bound/input frequency ratio). In the case of B8, the binding signal was 1.6 R (bound/input frequency ratio). B9: the binding signal is 7.43 R (bound/input frequency ratio). On to B10, for which the binding signal is 2.02 R (bound/input frequency ratio). For B11, the binding signal is 1.7 R (bound/input frequency ratio).

For B12, the binding signal is 7.16 R (bound/input frequency ratio). On to B13, for which the binding signal was 3.58 R (bound/input frequency ratio).
